High-throughput results deposited in PubChem by National Center for Advancing Translational Sciences (NCATS).
Compounds with a hit are over-represented: about 2.8% of the library has one in this group of screens.
Giardia kill – Giardia lamblia killing. AID 540267. 0.15% of 340,000 active. activity change, % at 7.66 µM, hits read low. Giardia lamblia trophozoite viability; in the data active = activity change below about -80%; inconclusive = between about -30% and that limit;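 also: parasites exposed to compound for two days anaerobically before the ATP read; % is scaled to controls: 0 for no effect and ±100 for the full control effect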
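Luminescent ATP signal served as the viability read-out, measured 15-30 min after adding ATP detection reagent to trophozoites that had been incubated with compounds for 48 hrs at 37 deg C anaerobically at 100 cells/well.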
D3 ag – agonists of human D3 dopamine receptor; P35462; D3R DiscoveRx beta-arrestin cells, luminescence, 90 min; max activation, %; 0.58% of 410,000 active; AID 652048; in the data active = max activation above about 30%; also: 0% is about no effect
Target sequence (P35462 whole entry, looked up): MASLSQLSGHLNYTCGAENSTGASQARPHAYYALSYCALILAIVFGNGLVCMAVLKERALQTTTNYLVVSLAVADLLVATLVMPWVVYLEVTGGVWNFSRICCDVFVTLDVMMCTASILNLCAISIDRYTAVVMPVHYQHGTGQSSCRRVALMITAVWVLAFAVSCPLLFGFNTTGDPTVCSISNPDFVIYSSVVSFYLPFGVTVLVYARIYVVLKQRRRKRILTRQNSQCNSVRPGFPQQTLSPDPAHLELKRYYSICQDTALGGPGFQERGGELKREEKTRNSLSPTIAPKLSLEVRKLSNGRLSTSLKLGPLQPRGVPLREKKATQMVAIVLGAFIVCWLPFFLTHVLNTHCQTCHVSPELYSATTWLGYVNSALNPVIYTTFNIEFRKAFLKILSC
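Cells at 1500/well, incubated overnight, then treated with pinned compounds (dopamine as control) for 90 min at 37 degrees C. DiscoveRx reagent added for 30 - 60 minutes at room temperature; luminescence read.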
DRD3 antagonist – D3 dopamine receptor (human) antagonism; AID 652054; D3R cells, DiscoveRx beta-arrestin luminescence, antagonist mode; hits give low values; 2.5% of 360,000 active; max response, negative = inhibition, %; in the data active = max response below about -50%; inconclusive = no clear call, values can overlap the other calls; also: % is scaled to controls: 0 for no effect and ±100 for the full control effect
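Cells plated overnight at 1500 cells/well, then exposed to library compounds with dopamine controls for 90 minutes at 37 degrees C. DiscoveRx reagent added for 30–60 minutes at room temperature; luminescence read, quantitative HTS format.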
B2AR arrestin – beta2AR (human) beta-arrestin recruitment activity. AID 492947. Potency, µM (series often up to 46.1 µM), for inactives: at the highest dose activation, actives largely listed as activators. 0.02% of 330,000 active. beta-arrestin recruitment to beta2AR, cell-based reporter. P07550; active = well fitted activation curve with a large enough effect; inconclusive = small, poorly fitted or top-dose-only effect;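 also: potency is read from the fitted curve at half-maximal effect; 0% = DMSO controls and full agonism = EC100 isoproterenol or metaproterenol; nearly all actives have a fitted effect of over 65% in size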
Active calls of the source: *; u = inconclusive; x = no result given.

SMILES | Giardia kill | D3 ag | DRD3 antagonist | B2AR arrestin
CCN(CC)CCNc1nc(SC)nc2sc3c(c12)CCN(C)C3 | 40 | -12 | -8 | -1%
COc1ccc(Cl)cc1NC(=O)C1CCN(c2ncnc3c2nc2n3CCCCC2)CC1 | x | -11 | x | x
COc1ccc(CNC(=O)Cc2c(C)c3c(cc(C)c4c(C)c(C)oc43)oc2=O)cc1 | x | -12 | x | x
N=c1n(CCN2CCCCC2)c2ccccc2n1CC(O)COc1ccc(Cl)cc1Cl (stereo not drawn) | x | -18 | x | x
COc1ccc(C(=O)N2CCN(Cc3ccc(OC)c(OC)c3)CC2)cc1 | -6 | -19 | -3 | 0%
COc1ccc(C2/C=C\CN(S(=O)(=O)c3ccc(C)cc3)C(Cc3ccccc3)C(=O)N2Cc2ccc(F)cc2)cc1 (stereo not drawn) | -6 | x | x | x
CCOC(=O)c1ccc(NC(=O)CN(c2ccc(C)cc2)S(=O)(=O)c2c(C)noc2C)cc1 | x | 5 | x | x
CCCCn1nnnc1C(c1cccs1)N1CCN(C/C=C/c2ccccc2)CC1 (stereo not drawn) | x | -16 | u | x
CCc1ccc(N=c2c([N+](=O)[O-])nn(-c3ccccc3)n2O)cc1 | u | 11 | 3 | 0%
OCCNCCCCOc1cccc(Br)c1 | 10 | -26 | -27 | -1%
COc1cc([N+](=O)[O-])cc(/C=N/NC(=O)C(O)(c2ccccc2)c2ccccc2)c1O | -7 | -29 | -55* | 0%
CCOC(=O)c1cc(-c2ccc(F)cc2)n(CCC(=O)NCCc2ccc(C)cc2)c1C | x | -13 | x | x
O=C(/C=C/c1ccccc1Cl)c1ccccc(=O)c1O | 2 | -19 | -77* | -1%
C=CCc1c(C)nc(C)nc1N/N=C/c1ccccc1O | 1 | -21 | -113* | 0%
O=C1c2ccccc2C(=O)N1CCC#Cc1ccc2cc(CCCO)oc(=O)c2c1 | -15 | 33* | 83 | 0%
CCN(CC)S(=O)(=O)c1ccc2nc(NC(=O)c3cccnc3)sc2c1 | x | 1 | x | x
Cc1cc(C)c2c(=O)cc(C(=O)NCc3ccccc3)oc2c1 | 9 | -46 | -53* | 0%
CCC(C)NC(=O)c1cnn(-c2cccc(F)c2)c1-n1cccc1 (stereo not drawn) | x | 7 | x | x
Cc1sc(NC(=O)c2ccco2)nc1-c1ccc2c(c1)CC(C)N2C(=O)C1CC1 (stereo not drawn) | -5 | 42* | 27 | 0%
O=C(NCc1ccncc1)C12CC3CC(CC(C3)C1)C2 | -3 | 0 | -9 | 0%
CCOC(=O)C1=C(COC(=O)CCOc2ccccc2C)NC(=O)NC1C (stereo not drawn) | 5 | -13 | -65* | 0%
COc1ccc(OC)c(C2C(C(=O)c3sc(C)nc3C)=C(O)C(=O)N2CCN2CCOCC2)c1 (stereo not drawn) | -1 | -9 | -56* | -1%
C[C@@H](O)[C@H]1C(=O)N2C(C(=O)O)=C([C@H]3CCCO3)S[C@H]12 | x | -2 | x | x
COc1ccc2nc(NC(=O)C3CCCN3S(=O)(=O)c3ccc(C)cc3)sc2c1 (stereo not drawn) | 3 | 0 | -71* | -1%
C[C@]12CC[C@H]3[C@@H](CCC4=CC(=O)CC[C@@]43C)[C@@H]1CC[C@@H]2C(=O)CO | -30 | -91 | -88* | -1%
SMILES | Giardia kill | D3 ag | DRD3 antagonist | B2AR arrestin
O=S(=O)(c1ccc(OC(F)(F)F)cc1)N1CCN(c2nc(-c3cccs3)nc3ccccc23)CC1 | 8 | x | x | x
O=C(CNC(=O)c1cccs1)NCCN1CCN(c2ccccc2F)CC1 | -7 | -11 | -52* | 0%
Cc1cc(=O)[nH]c(SCC(=O)Nc2nc(-c3ccccc3)c(-c3ccccc3)o2)n1 | -10 | -8 | -4 | -5%
Cc1ccc(NC(=O)[C@H](NC(=O)[C@@H]2Cc3ccccc3CN2)c2ccccc2)cc1C | u | -21 | -101* | 3%
Cc1cccc(CS(=O)(=O)Cc2ccc(C(=O)NCc3cccs3)o2)c1 | 12 | 32* | 6 | 0%
Cc1ccccc1C(=O)NC1CC2CCCC(C1)N2Cc1ccc(Cl)cc1 (stereo not drawn) | -16 | -19 | -97* | 0%
CC1=C(c2ccc(C)c(C)c2)S(=O)(=O)N=C1N1CCC(C(=O)Nc2cccc(F)c2)CC1 | x | -9 | x | x
CS(=O)(=O)c1ncc(Cl)c(C(=O)Nc2ccc3ccccc3c2)n1 | -16 | -30 | -117* | 0%
Cc1cc(Cl)c(OCCOCCN2CCC(C)CC2)c(Br)c1 | 14 | -29 | -56* | 0%
Cc1ccc(C)c(N2CCN(CCCNC(=O)c3ccc4nc(CCc5ccccc5)oc4c3)CC2)c1 | x | -20 | x | x
